Among all 360,000 compounds or so, about 17,000 (4.7%) were called active. Inconclusive results (about 5%) are left out. The sample holds actives, similar compounds and a random draw of the others, so the mix is not that of the screen. Cut-off read from the data, not from the text of the source: active = activity change below about -50%; inconclusive = mostly about -30% to -49%; inactive = weaker than that.
% is set by controls: 0 for no effect and ±100 for the full control effect.

A short description of the experiment: qHTS for Inhibitors of Inflammasome Signaling: IL-1-beta AlphaLISA Primary Screen. The settings on record: THP-1 LPS/ATP IL-1B secretion, 16 h; at 57.5 µM, stronger effect = lower value. In a few lines:
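THP-1 cells pretreated 1 hr with compounds (up to 57.5 uM final), then stimulated with LPS (250 ng/mL final) plus ATP (1.25 mM final); secreted IL-1B measured by AlphaLISA after 16 hr, decreased signal indicating inhibition.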
In general terms: Quantitative high-throughput screening tests each substance at several concentrations.
With `COc1ccc(Nc2ccc3ccccc3c2)cc1`, the activity change was -4.37% (inactive).

As to `COc1ccc(-c2nnc(SC(=O)N3c4ccccc4Sc4ccccc43)o2)cc1`, the activity change is -101% (active).

For the compound `O=C(COc1ccc(F)cc1)N(CC1=CCS(=O)(=O)C1)c1ccccc1`, the activity change is 0.865% (inactive).

`CC(O)CNCCOc1cccc(Oc2ccccc2)c1` (stereo not given): the activity change was -29% (inactive).

Turning to `CCc1ccc2nc(N(CCCN(C)C)C(=O)c3ccc4c(c3)OCCO4)sc2c1`, the activity change is -61.9% (active).

For the compound `Cc1ccc(S(=O)(=O)CC(=O)NC(C)c2ccccc2)cc1` (stereo not given), the activity change is 0.147% (inactive).

On to `O=C1NCC(Nc2ccccc2)C(=O)N1` (stereo not given), for which the activity change was 11.9% (inactive).

Consider `Cc1ccc(C(=O)N2CCCc3ccccc32)c(Cl)c1`, for which the activity change is 64.5% (inactive).

For `O=S(=O)(/N=C(/Nc1ccccc1)c1ccccc1)c1cccs1`, the activity change is -18.2% (inactive).

For `C[C@@H]1C[C@@H]2O[C@H]2/C=C\C=C\C(=O)Cc2c(Cl)c(O)cc(O)c2C(=O)O1`, the activity change was -108% (active).

For the compound `O=C(Nc1cc(Br)ccc1F)c1nc[nH]c1C(=O)NCc1ccccc1`, the activity change was -4.71% (inactive).

Take `COc1ccc(C(C(=O)NC2CCCCC2)N(C(=O)c2snc(C(N)=O)c2N)c2ccccc2OC)cc1` (stereo not given): the activity change was -4.36% (inactive).

In the case of `N#CCc1c[nH]c2ccc([N+](=O)[O-])cc12`, the activity change is -1.78% (inactive).

Turning to `CCCNC(=O)C1(C)CCN(Cc2csc(-c3ccc(Cl)cc3)n2)C1` (stereo not given), the activity change is -26.3% (inactive).

On to `CCOC(=O)c1sc(NC(=O)CCN2CCOCC2)c(C(=O)OCC)c1C`, for which the activity change was 0% (inactive).

As for `C/C=C/c1ccc(OCCCCN2CCC(C)CC2)c(OC)c1`, the activity change is -54% (active).

Turning to `COc1ccc(-c2nn(-c3ccccc3)cc2/C=N/Nc2ccccn2)cc1OC`, the activity change was 10.4% (inactive).

For the compound `CC1=C[C@H]2Cc3cc(C)cc(C)c3S(=O)(=O)[C@@H]2C=C1`, the activity change was -1.95% (inactive).

`C[C@@H]1NS(=O)(=O)c2cc(Cl)ccc2O[C@@H]1c1ccccc1`: the activity change is -5.88% (inactive).

Consider `COc1cccc(CNC(=O)CN2C(=O)NC(Cc3ccccc3)(c3ccccc3)C2=O)c1` (stereo not given), for which the activity change is -58.8% (active).

Turning to `O=C(NCCN1CCN(C(=O)c2cccc([N+](=O)[O-])c2)CC1)C(=O)NCc1ccc(Cl)cc1`, the activity change is -11.8% (inactive).

As to `Cc1nnc(N(Cc2ccco2)C(=O)c2ccno2)s1`, the activity change was -16.2% (inactive).

For the compound `CN(C)c1nc(=Nc2cccc(Cl)c2)ss1`, the activity change was -9.51% (inactive).

With `Cc1ccc(Nc2nc(Cl)c(C=O)s2)cc1`, the activity change was -13.1% (inactive).

As for `CSc1ncnc2c1ncn2CCCNCc1ccco1`, the activity change was 15.8% (inactive).

The record behind these values is PubChem BioAssay AID743279 (National Center for Advancing Translational Sciences (NCATS), 2014).
